Source: PubChem BioAssay
CtBP-E1A blk – qHTS Assay for Inhibitors of the CtBP/E1A Interaction; activity change, % (test concentration not listed); actives 0.49% (n = 340,000); CtBP / adenovirus E1A interaction (AlphaScreen); AID 651724, 2012; AlphaScreen GST-E1A/His-CtBP binding, 1536-well; active compounds read low; in the data active = activity change below about -65%; inconclusive = mostly about -30% to -63%; also: % is scaled to controls: 0 for no effect and ±100 for the full control effect
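AlphaScreen with 125 nM GST-E1A and 125 nM His-CtBP (5X stocks) in Tris pH 8.0, 300 mM NaCl, BSA, Tween 20, TCEP. Compounds preincubated 2 h at 37 deg C, then glutathione donor/nickel acceptor beads added for 1 h at 37 deg C in dark.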
HepG2 tox – qHTS for Inhibitors of TGF-b: Cytotox Counterscreen | HepG2 CAGA-GFP viability, ATP luminescence, 18 h | Potency, µM (top dose mostly 46.1 µM), without a hit: top-dose activity change, negative = cytotoxicity, hits mostly cytotoxic | actives 0.76% (n = 410,000) | AID 588856, 2011; also: potency is read from the fitted curve at half-maximal effect
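HepG2 CAGA-GFP cells (1000/well, DMEM with 1% FBS) received compound, then TGF-beta at 500 pg/mL final, and were incubated 18 hours at 37 degrees C. Viability was read by CellTiter-Glo luminescence. Media-only wells were set as complete cell-killing and DMSO as no toxicity.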
TGFb inhibitor – qHTS for Inhibitors of TGF-b. HepG2 CAGA-GFP TGF-b/SMAD3 reporter, GFP fluorescence, 18 h; TGF-beta stimulated, 500 pg/mL final. Potency, µM (top dose mostly 46.1 µM), without a hit: top-dose activity, negative = inhibition, hits mostly inhibitors. actives 1.2% (n = 410,000). AID 588855, 2011; also: potency is read from the fitted curve at half-maximal effect; % is scaled to controls: 0 for no effect and ±100 for the full control effect; nearly all actives have a fitted effect of over 65% in size
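Cell-based qHTS in HEPG2 carrying a CAGA-GFP Smad reporter; compounds added before 500 pg/mL final TGF-beta, 18 h incubation at 37 degrees C, GFP fluorescence quantified per cell by imaging cytometry.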
Six1-Eya2 inh – qHTS Assay for Inhibitors of the Six1/Eya2 Interaction. Homeobox protein SIX1 (Homo sapiens) + Protein phosphatase EYA2 (Homo sapiens), …. AlphaScreen GST-Six1/His-Eya2 binding, biochemical; active compounds read low. actives 0.56% (n = 360,000). AID 651725, 2012. activity change, % (no concentration beside the values); in the data active = activity change below about -65%; inconclusive = mostly about -30% to -63%; also: % is scaled to controls: 0 for no effect and ±100 for the full control effect
Target sequence (O00167 whole entry, looked up): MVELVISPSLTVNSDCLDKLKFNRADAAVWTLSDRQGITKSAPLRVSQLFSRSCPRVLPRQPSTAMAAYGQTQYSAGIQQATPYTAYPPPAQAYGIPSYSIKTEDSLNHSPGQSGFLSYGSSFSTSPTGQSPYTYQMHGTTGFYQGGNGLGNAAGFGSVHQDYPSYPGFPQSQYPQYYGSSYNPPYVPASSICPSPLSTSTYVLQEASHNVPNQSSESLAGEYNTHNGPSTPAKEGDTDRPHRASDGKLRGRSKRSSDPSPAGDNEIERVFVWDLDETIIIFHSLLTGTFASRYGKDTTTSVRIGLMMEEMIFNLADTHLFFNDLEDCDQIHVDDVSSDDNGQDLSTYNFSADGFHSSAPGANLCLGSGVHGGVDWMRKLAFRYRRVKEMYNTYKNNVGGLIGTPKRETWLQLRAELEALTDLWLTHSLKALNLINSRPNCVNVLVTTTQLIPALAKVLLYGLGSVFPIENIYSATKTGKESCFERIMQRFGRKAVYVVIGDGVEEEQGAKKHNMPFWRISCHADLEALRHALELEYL
Target sequence (Q15475 whole entry, looked up): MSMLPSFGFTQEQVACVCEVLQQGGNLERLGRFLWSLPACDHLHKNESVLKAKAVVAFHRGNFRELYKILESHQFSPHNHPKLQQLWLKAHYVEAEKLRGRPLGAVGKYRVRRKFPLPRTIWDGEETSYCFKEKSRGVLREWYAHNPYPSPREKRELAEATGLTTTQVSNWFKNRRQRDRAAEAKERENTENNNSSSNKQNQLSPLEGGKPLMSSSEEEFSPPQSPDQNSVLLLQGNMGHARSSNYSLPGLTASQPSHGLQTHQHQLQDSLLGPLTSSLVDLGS
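Six1/Eya2 binding was read as AlphaScreen signal after compounds were pinned into GST-Six1 plus His-tagged Eya2 (5X stock 250/500 nM) in pH 8.0 Tris/NaCl/TCEP buffer, beads added, then incubated 1 h, 37 C, dark.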
ATXN2 expr inh – Primary qHTS for Inhibitors of ATXN expression; HEK-293 ATXN2-luciferase reporter, luminescence, 24 h; Potency, µM (doses to about 57 µM), without a hit: at the highest dose activity change, negative = inhibition, most hits filed as inhibitors; actives 0.72% (n = 360,000); also: potency is read from the fitted curve at half-maximal effect; % is scaled to controls: 0 for no effect and ±100 for the full control effect; nearly all actives have a fitted effect of over 55% in size
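qHTS (up to 57 uM final) was run with 24 h compound exposure of reporter cells at 37 °C. Each well was multiplexed: SteadyGlo luminescence measured ATXN2-luciferase expression after a fluorogenic Gly-Phe-AFC viability readout (25 uM final).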
S2 tox – Viability Counterscreen for Primary qHTS for Inhibitors of ATXN expression; S2 cells (HEK-293 line with an ATXN2-luciferase reporter) viability, CellTiter-Fluor protease fluorescence, 24 h; Potency, µM (doses to about 56.7 µM), hits mostly cytotoxic; actives 0.49% (n = 400,000); also: potency is read from the fitted curve at half-maximal effect; nearly all actives have a fitted effect of over 40% in size
Numbers without * were called inactive; i = inactive; ? = inconclusive; . = not tested or not shown; ! = repeats disagree. A selection: hits, their analogues and other compounds. The true share with any hit is near 2.8%. Unless noted, calls follow the shape of the dose curve; as a rule, active = well fitted curve in the direction sought with a large enough effect; inconclusive = small, poorly fitted or top-dose-only effect, or another doubt; inactive = no such curve, though single readings can be large; an effect the other way counts as inactive or inconclusive.

SMILES | CtBP-E1A blk | HepG2 tox | TGFb inhibitor | Six1-Eya2 inh | ATXN2 expr inh | S2 tox
CC(=O)CS(=O)(=O)c1ccc(Oc2ccc(S(=O)(=O)CC(C)=O)cc2)cc1 | 4.8 | 4.0% | 19.6% | 7.2 | -22.7% | ?
CC(=O)c1ccc(NS(=O)(=O)c2ccc(CC(C)C)cc2)cc1 | 6.0 | -91.8% | 15.8µM* | 1.8 | -12.9% | i
O=S(=O)(Nc1ccc(Br)cc1)c1cccc2cccnc12 | -8.0 | -21.4% | 0.0% | -12.1 | -6.2% | i
O=S(=O)(Nc1ccc(NS(=O)(=O)c2ccccc2)cc1)c1ccccc1 | 2.4 | -4.6% | 1.5% | 3.3 | . | i
Cc1ccc(C(=O)Nc2nc(-c3ccccn3)cs2)cc1S(=O)(=O)N1CCOCC1 | -92.5* | -28.1% | ? | -91.3* | ? | ?
Cc1csc(N=Nc2ccc(N(C)C)cc2)[n+]1[O-] | ? | -36.9% | -14.6% | -77.4* | . | .
O=C(NNC(=O)c1ccccc1-c1ccccc1C(=O)O)c1ccccc1 | 10.2 | -0.2% | 19.4% | -4.9 | 8.0% | i
COc1ccccc1/C=c1/[nH]c(=O)/c(=C\c2ccccc2OC)[nH]c1=O | . | -16.2% | ? | . | . | .
COc1cc2c(cc1OC)CN(C(=O)[C@H](C)N[C@@H](CCc1ccccc1)C(=O)O)[C@H](C(=O)O)C2 | . | . | . | . | 9.6% | i
O=C1C=C(c2ccc(Cl)c(C(F)(F)F)c2)C[C@@H](c2ccc(Cl)cc2)C1 | -1.2 | -45.0% | 14.1µM* | 3.0 | -16.4% | i
Cc1cccc(N2C(=O)CCSC23C(=O)N(Cc2ccc(F)cc2)c2ccccc23)c1 (configuration not stated) | . | 17.8µM* | ? | . | . | .
Cc1cc(C)cc(NC(=O)CN2C(=O)COc3ccc(S(=O)(=O)N4CCCC4)cc32)c1 | . | -8.7% | -29.6% | -5.1 | . | ?
CNc1ccc(Br)cc(C(=O)/C=C/c2cc(OC)ccc2OC)c1=O | -2.0 | -79.9% | 15.8µM* | -2.7 | ? | .
COc1ccc(C(=O)Nc2ccc3nc4c(c(Nc5ccc(OC)c(OC)c5)c3c2)CCCC4)c(OC)c1 | . | -87.7% | ? | . | ? | 28.2µM*
CC(C)C[C@@H](CO)N(Cc1ccccc1)S(=O)(=O)N(Cc1ccccc1)[C@H](CO)CC(C)C | 4.1 | -114.8% | 11.2µM*! | 2.8 | ? | ?
O=C(Nc1ccccc1)c1ccc(Br)c(S(=O)(=O)N2CCCCC2)c1 | . | -47.3% | 6.31µM* | . | . | .
CCN(CC)c1cc(C)c2cc(NC(=O)c3ccc(F)cc3Cl)ccc2n1 | . | -26.7% | 0.0% | . | ? | ?
CCN(CC(=O)Nc1ccccc1C(F)(F)F)C(=O)c1ccccc1Cc1ccccc1 | -20.4 | -11.6% | -16.7% | 4.0 | -7.6% | i
CC1CN(CCC(=O)NCc2ccc3ncccc3c2)Cc2cc(Cl)ccc2O1 (configuration not stated) | . | . | . | . | . | i
Cc1cccc(OCCOc2ccccc2C=C(C#N)C#N)c1 | 3.0 | -83.0% | 10µM* | 6.7 | 3.0% | ?
Cc1ccc(-c2cn3nc(C)c(C)nc3n2)cc1 | 7.5 | -30.0% | 14.0% | 4.6 | 6.31µM* | .
C=CCC[C@@H](Cc1ccc(F)cc1)C(=O)OC[C@@H](NC(=O)[C@H](CC=C)CC(=O)N(CCO)Cc1ccccc1)c1ccccc1 | -0.7 | -12.5% | ? | 0.0 | ? | ?
Cc1cc(C)n(CC(O)Cn2c3ccc(Cl)cc3c3cc(Cl)ccc32)c(=O)n1 (configuration not stated) | -2.8 | -87.1% | ? | -2.5 | 31.6µM* | ?
CN1CCN(C(c2ccc(C(F)(F)F)cc2)c2ccc3cccnc3c2O)CC1 (configuration not stated) | -84.1* | -26.0% | ? | ? | 7.94µM* | ?
COc1ccc(C2c3ccc4ccccc4c3Oc3ncn(CCN(C)C)c(=N)c32)cc1 (configuration not stated) | -9.1 | -79.9% | 15.8µM* | -6.1 | -29.3% | ?
SMILES | CtBP-E1A blk | HepG2 tox | TGFb inhibitor | Six1-Eya2 inh | ATXN2 expr inh | S2 tox
CCOc1ccc(CCN2CN(CC)CNC2=S)cc1OCC | -12.7 | 8.91µM* | -20.1% | -9.2 | -23.4% | i
COc1ccccc1Cc1c(-c2ccc(OC)c(OC)c2)nc2ccc(C)cn12 | -7.7 | -18.6% | ? | -13.2 | 0.0% | 22.4µM*
COc1cc(-c2c(OC)cccc2OC)cc2c1OCCN(Cc1cn[nH]c1-c1ccc(Cl)cc1)C2 | . | . | . | . | . | i
O=C1c2cccc(Cl)c2C(=O)c2c1cccc2N1CCCC1 | -89.9* | -22.8% | 0.0% | -91.3* | 0.8% | i
Cc1cccc2sc(NNC(=O)c3ccc(S(=O)(=O)N4CCCC(C)C4)cc3)nc12 (configuration not stated) | -7.1 | -61.2% | 12.6µM* | -0.1 | ? | i
CCSc1nnc(C(C)NS(=O)(=O)c2cccc(Cl)c2C)n1C (configuration not stated) | . | . | . | . | . | i
Cc1c(CN2CCOc3c(O)cc(-c4nc5ccccc5s4)cc3C2)cnn1C | . | . | . | . | . | i
CCCCN(CC(O)COc1cccc(C)c1)CC(O)COc1cccc(C)c1 (configuration not stated) | 0.6 | -99.6% | 15.8µM* | 3.0 | -33.5% | ?
O=C(Nc1ccccc1F)C(Cc1ccccc1)n1cccc1 (configuration not stated) | . | -22.4% | -11.3% | . | . | .
COc1cc(/C=N/NC(=O)/C(=C/c2ccccc2)CCO)ccc1O | -0.6 | 15.9% | -4.1% | -9.4 | 2.7% | ?
COc1cccc(C2(CC(=O)N3CCC(c4nc5ccc(F)cc5[nH]4)CC3)CC(=O)N(C)C2=O)c1 (configuration not stated) | . | . | . | . | . | i
CS(=O)(=O)c1ccc(C(=O)OCC(=O)N2CCN(CCC3CCCCC3)CC2)cc1[N+](=O)[O-] | . | 3.16µM* | 3.98µM* | . | 3.55µM* | ?
COc1cccc(CN(C)C(=O)c2cnn(-c3ncc4c(n3)-c3ccccc3CCC4)c2C)c1 | . | . | . | . | . | i
O=C1C=C(N2CCOCC2)c2ccccc2C1=O | -24.1 | 5.01µM* | 5.01µM* | ? | ? | 25.1µM*
O=C(COC(=O)Cc1ccccc1F)Nc1cc(S(=O)(=O)N2CCOCC2)ccc1N1CCCC1 | 2.4 | -34.7% | -13.8% | -3.6 | 3.3% | 1µM*
CCS(=O)(=O)N1CCc2cc(C(=O)NCc3ccc(Cl)cc3)ccc21 | . | -14.8% | 5.3% | . | -4.1% | i
COc1ccc(Cc2c(-c3ccco3)nc3ccc(Cl)cn23)c(C)c1 | -12.0 | -46.8% | 22.4µM* | -3.0 | -7.7% | i
